# SMARCA2 act: activators of SMARCA2 function. MG213 cells, MMTV-luciferase reporter, dexamethasone, overnight. 370,000 tested, 1% active. activation, % at 9.1 µM; in the data active means activation above about 7.8%;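 further: 0% = vehicle wells and 100% = reference activator wells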
# DAX1 inh-1: inhibits human nuclear receptor DAX1. P51843. HEK293 Gal4-DAX1 luciferase reporter, luminescence. 340,000 tested, 0.99% active. AID 504766. inhibition, % at 6.75 µM;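 active means inhibition above the mean over all tested compounds plus 3 SD, cut at about 4.2% in these data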;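 further: 0% = DAX1-transfected cells with DMSO and 100% = empty-vector control cells with DMSO; inhibition shows as a rise in luminescence from relieved DAX1 repression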
# hgDAF12 agonist: agonists of H. glycines DAF-12 nuclear receptor; HEK293 GAL4-hgDAF12 UAS-luciferase reporter, agonist luminescence; normalized to butyrate control; activation, % at 6.8 µM; 370,000 tested, 1.8% active;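 active means activation above a cutoff set at the mean of all screened compounds plus 3 SD, cut at about 10% in these data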;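 further: 0% = DMSO wells and 100% = sodium butyrate wells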
# ssDAF-12 act: activators of S. stercoralis DAF-12 nuclear receptor; HEK293 ssDAF-12/GRIP1 lit1-tk-luc reporter, luminescence; % of 3 µM dafachronic acid response; 370,000 tested, 1% active; activation, % at 6.8 µM;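 active means activation above the mean over all tested compounds plus 3 SD, cut at about 0.9% in these data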;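 further: 0% = DMSO-only wells and 100% = 3 µM delta7-dafachronic acid wells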
# DAX1 inh-2: DAX1 (NR0B1) inhibition, primary screen; HEK293T StAR-luciferase reporter, SF-1/DAX-1 repression relief; inhibition, % at 6.8 µM; 370,000 tested, 1.1% active; AID 652010;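 active means inhibition above the mean over all tested compounds plus 3 SD, cut at about 3.6% in these data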;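 further: 0% = DAX-1 cells with DMSO and 100% = cells lacking DAX-1 with DMSO; higher inhibition means more luminescence from relief of DAX-1 repression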
# hcDAF12 agonist: activates DAF-12 receptor from parasite H. contortus. HEK293 hcDAF-12 lit1-tk-luc reporter, luminescence; 0% DMSO, 100% Δ7-dafachronic acid. activation, % at 6.8 µM. 370,000 tested, 1.4% active;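 active means activation above the mean of all tested compounds plus 3 SD, cut at about 5.5% in these data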;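 further: 100% = response to 3 µM Δ7-dafachronic acid high control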
# DAX1 inh confirm: NR0B1 (human) inhibition, confirmation; inhibition, % at 6.8 µM; AID 652134; 2,400 tested, 87% active; shares compounds with DAX1 inh-2; HEK293T StAR-promoter luciferase reporter, SF-1/DAX-1 repression;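 active means inhibition above the average of every tested compound plus 3 SD, cut at about 3.8% in these data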;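 further: 0% = DAX-1 cells with DMSO and 100% = no DAX-1 control cells with DMSO; active compounds raise luminescence by relieving repression of the StAR reporter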
# Target sequence (P51843 whole entry, looked up): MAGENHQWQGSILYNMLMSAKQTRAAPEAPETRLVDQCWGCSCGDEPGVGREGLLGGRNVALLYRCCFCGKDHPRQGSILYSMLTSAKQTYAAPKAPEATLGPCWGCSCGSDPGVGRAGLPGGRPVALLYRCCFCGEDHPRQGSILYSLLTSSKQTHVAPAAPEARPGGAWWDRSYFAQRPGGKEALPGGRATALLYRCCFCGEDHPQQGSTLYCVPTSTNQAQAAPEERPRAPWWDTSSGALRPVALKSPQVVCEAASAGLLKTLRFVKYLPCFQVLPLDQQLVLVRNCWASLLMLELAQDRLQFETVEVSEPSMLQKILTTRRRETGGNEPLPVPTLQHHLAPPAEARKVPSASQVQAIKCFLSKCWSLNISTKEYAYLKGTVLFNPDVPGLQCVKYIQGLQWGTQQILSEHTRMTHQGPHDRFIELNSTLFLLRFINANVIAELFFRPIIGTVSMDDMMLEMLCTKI
# SF1 AF2mut Luc: counter-screen for DAX1 inhibitors: nonselective inhibitors with SF-1 AF2 mutant. HEK293 StAR-luciferase, luminescence. 2,400 tested, 78% active. inhibition, % at 6.8 µM. shares compounds with DAX1 inh-2;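 active means inhibition above the mean of all tested compounds plus 3 SD, cut at about 3% in these data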;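 further: 0% = DAX-1 transfected cells with DMSO and 100% = cells without DAX-1 with DMSO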
# Active calls of the source: *; . = no result given. Sampled rows, rich in hits. Any-hit rate of the full collection: about 4.8%.
SMILES,SMARCA2 act,DAX1 inh-1,hgDAF12 agonist,ssDAF-12 act,DAX1 inh-2,hcDAF12 agonist,DAX1 inh confirm,SF1 AF2mut Luc
O=C(CSc1nnc(-c2ccccn2)o1)Nc1ccccc1F,0,1,12*,0,14*,5,15*,6.3*
Cc1ccn2cc(-c3ccc(NC(=O)c4ccco4)cc3)nc2c1,7,0,11*,0,5.0*,2,11*,8.6*
O=C(Nc1ccc(N2CCOCC2)c(F)c1)c1cccs1,5,2,10,0,10*,4,11*,7.4*
O=C(CCN1C(=O)c2ccccc2C1=O)c1ccccc1,1,2,4,0,0,0,.,.
CCOC(=O)c1cnc2c(-c3ccccc3)cnn2c1N,3,4,12*,0,5.6*,4,17*,12*
O=C(Nc1ccc(S(=O)(=O)N2CCCCCC2)cc1)c1[nH]ncc1[N+](=O)[O-],1,1,5,0,7.0*,0,3,2
Cc1ccc(/C=N/Nc2ccc(C(=O)O)cc2)s1,-4,-4,-5,-2,-1,-1,.,.
O=c1oc2ccccc2c(N2CCCC2)c1[N+](=O)[O-],-2,4.7*,-3,-1,0,-1,.,.
CC1CCC(C(C)C)C(OC(=O)C[n+]2cc(-c3ccc(Cl)cc3)n3c2CCC3)C1 (centres undefined),-3,0,-4,-2,-1,0,.,.
O=C(CO/N=C/c1ccccc1)Nc1c(F)c(F)c(F)c(F)c1F,-1,0,-1,-2,0,-1,.,.
CCC(C)N1CC(O)=C(c2nc3ccccc3[nH]2)C1=N (centres undefined),0,0,5,-2,2,3,.,.
COc1cccc(N2CCN(Cc3nc4scc(-c5ccccc5)c4c(=O)[nH]3)CC2)c1,-4,-1,3,-2,-2,-2,.,.
COc1ccc(NC(=S)Nc2cccc(C)n2)cc1,7,.,1,-1,0,-2,.,.
CCOc1cccc(C(=O)Nc2nnc(-c3ccco3)s2)c1,7,-1,11*,1,5.0*,5,15*,5.1*
COc1ccc(C(CNC(=O)c2cccc(S(=O)(=O)Nc3ccccc3OC)c2)N2CCCC2)cc1 (centres undefined),-1,1,0,-1,5.7*,-1,6.3*,3.4*
O=C(Nc1ccc(Br)cc1)N1CCc2ccccc2C1,3,1,5,0,5.3*,1,5.5*,3.0*
O=C(NCCc1ccc2c(c1)OCCO2)c1cccc(S(=O)(=O)N2CCCC2)c1,-1,0,0,-2,-1,-1,.,.
O=C(NCCN1CCOCC1)c1ccccc1N1C(=O)[C@@H]2Cc3c([nH]c4ccccc34)C(c3ccc(F)cc3)N2C1=O (some centres undefined),0,1,-2,0,1,0,.,.
CCOC(=O)Nc1oc2ccccc2c(=O)c1C,-3,1,1,-1,-1,-1,.,.
CCN(CC)C(=O)CSc1nnc(-c2cccs2)n1Cc1ccco1,1,-1,1,-1,0,-1,.,.
O=Cc1cn(CC(=O)N2CCOCC2)c2ccccc12,6,0,0,-1,0,0,.,.
Cc1ccc2nc(-c3ccc(Cl)cc3)c(CC3CCCCC3)n2c1,4,.,23*,1,6.2*,7.4*,5.3*,4.9*
COc1ccc(C(CNC(=O)c2ccc(C)c(S(=O)(=O)Nc3ccccc3OC)c2)N2CCCC2)cc1 (centres undefined),5,1,3,-1,5.3*,2,6.2*,5.3*
CSc1ccc(C2C(C(=O)c3ccco3)=C(O)C(=O)N2c2nnc(SC)s2)cc1 (centres undefined),0,-1,12*,-1,6.4*,4,3,3.1*
CCC(=O)Nc1cccc(NC(=O)c2ccccc2Cl)c1,-1,0,-2,-1,0,0,.,.
Cc1ccc(C)c(N2CCN(C(=O)CCS(=O)(=O)c3ccc4c(c3)CCN4C(=O)C3CC3)CC2)c1,7.9*,2,-2,-1,0,2,.,.

# Screens from PubChem BioAssay.
